# Screens deposited in PubChem BioAssay by National Center for Advancing Translational Sciences (NCATS).
# aSyn rescue: alpha-synuclein toxicity inhibition in yeast. Yeast expressing alpha-synuclein, growth rescue, BacTiter-Glo, 24 h. Potency, µM (highest dose often 46.1 µM), without a hit: at the top dose growth rescue (activation), usual class: activators. actives 0.14% (n = 370,000). AID 652106; note: potency is the fitted concentration of half-maximal effect; % of control where 0% means no effect; nearly all actives have a fitted effect of over 65% in size
#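 Rescue of yeast growth: cells expressing toxic alpha-synuclein, induced in galactose at OD600 0.02, incubated with compound 24 h at 30 C. ATP luminescence quantified growth; inhibitors of toxicity appear as activators.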
# Abeta yeast res: compounds reversing amyloid beta toxicity in yeast. yeast expressing A-beta42, growth rescue, OD600, 48 h; response scale: 0% DMSO, 100% iron-clioquinol control. Potency, µM (doses to about 46.1 µM), hits mostly activators. actives 0.063% (n = 410,000); note: potency is the fitted concentration of half-maximal effect; nearly all actives have a fitted effect of over 55% in size
#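 Growth rescue measured by 600 nm absorbance after 48 h yeast culture at 30 C with compound. Values normalized between DMSO and an equimolar ferric chloride plus clioquinol control.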
# TDP-43 yeast inh: rescues yeast growth from TDP-43 toxicity. Potency, µM (top dose mostly 46.1 µM), inactives show at the highest dose growth rescue (activation), most hits filed as activators. TDP-43 expressing yeast growth rescue, BacTiter-Glo, 24 h. actives 1.8% (n = 410,000); note: potency is the fitted concentration of half-maximal effect; % of control where 0% means no effect; nearly all actives have a fitted effect of over 50% in size
#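 Readout is BacTiter-Glo luminescence of cell growth, so inhibitors register as activators. TDP-43-expressing yeast at OD600=0.02 in galactose medium, after raffinose pregrowth to mid-log, were incubated with compound for 24 hr at 30 deg C.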
# FUS yeast rescue: suppressors of FUS proteinopathy in yeast | S. cerevisiae FUS-expressing, growth rescue, OD600, 24 h | AID 1347120 | actives 0.24% (n = 390,000) | Potency, µM (highest dose often 76.6 µM), usual class: activators;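 note: potency is the fitted concentration of half-maximal effect; plate controls were DMSO vehicle for no effect and reference control for full effect; nearly all actives have a fitted effect of over 55% in size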
#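 Quantitative HTS measuring growth restoration of FUS-toxic yeast. Galactose-induced cells (OD 0.005) were exposed 24hr at 30C to compounds at several concentrations, then absorbance at 600 nm was recorded.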
# CCT modulator: changes cytosolic chaperonin activity; actives 0.3% (n = 360,000); activity change, % (test concentration not listed), hits read low; purified chaperonin ATPase assay, HTRF ADP detection, 30 min; in the data active = activity change below about -30%; note: % is set by controls: 0 for no effect and ±100 for the full control effect
#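 We incubate TRiC, 40 or 20 nM final, with library compounds at 76 uM and 10 uM ATP for 30 min at 37 °C. ADP formed is detected with Transcreener HTRF reagents after 30 min at room temperature.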
# MmCpn inh: M. maripaludis TRiC chaperonin inhibition; purified Mm-Cpn ATPase, ADP Transcreener TR-FRET; Potency, µM (series often up to 76.9 µM), inactives show at the highest dose activity, negative = inhibition, hits mostly inhibitors; actives 0.031% (n = 330,000); note: potency is the fitted concentration of half-maximal effect; % is set by controls: 0 for no effect and ±100 for the full control effect; nearly all actives have a fitted effect of over 80% in size
#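 Compound-treated chaperonin, 25 nM final, turns over 10 uM ATP at 37°C for 30 min following a 10 min preincubation; ADP generated competes with ADP-d2 for Eu-cryptate antibody, lowering FRET.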
# * hit, by the source's call; i = inactive; ? = inconclusive; . = no result shown. The list is not random: actives were taken first. Their share in the collection is about 2.3%. Unless noted, calls come from the whole dose curve; as a rule, active = well fitted curve in the direction sought with a large enough effect; inconclusive = small, poorly fitted or top-dose-only effect, or another doubt; inactive = no such curve, though single readings can be large; an effect the other way counts as inactive or inconclusive.
SMILES,aSyn rescue,Abeta yeast res,TDP-43 yeast inh,FUS yeast rescue,CCT modulator,MmCpn inh
CC(=O)N1CCN(C2=NC(=O)/C(=C/c3ccc(OS(=O)(=O)c4ccccc4)cc3)S2)CC1,-1%,i,-2%,i,-79*,-6%
CCOc1cc(C(c2c(C)[nH][nH]c2=O)c2c(C)[nH][nH]c2=O)ccc1OCc1ccc([N+](=O)[O-])cc1,7%,?,?,?,0,0%
Cc1cc(C)nc(Nc2nc3ccccc3s2)n1,0%,i,24%,i,1,0%
Cc1onc(-c2ccccc2)c1-c1ccnc(N)n1,?,i,10%,i,-4,-4%
COc1cccc(C(=O)CC2(O)C(=O)Nc3ccc(Cl)cc32)c1 (stereo not given),.,i,14%,i,.,.
CCn1c2ccccc2c(=O)c2ccccc21,9%,i,13µM*,i,1,-2%
N#Cc1c(-c2ccccc2)cc(C2CC2)nc1N,0%,i,13µM*,i,0,-3%
Cc1nc(C/C(=N\Nc2ccccc2)c2ccc(O)cc2O)cs1,1%,i,20µM*,i,0,-2%
O=C(NCCc1ccccc1)OCc1cn(Cc2ccccc2Cl)nn1,.,.,.,i,.,.
N#CC1c2ccccc2-c2ccccc2N1C(=O)c1ccccc1 (stereo not given),22µM*,i,28µM*,i,-3,.
CCOC(=O)c1ccccc1S(=O)(=O)N1CCN(c2nc(-c3cccs3)nc3ccccc23)CC1,-6%,.,.,i,.,.
CC12CCC(C(=O)Nc3cccc(Cl)c3)(C(Br)C1=O)C2(C)C (stereo not given),12%,i,20µM*,.,-1,-1%
O=C1/C(=C/c2ccccc2Cl)SC(=S)N1CCCC(=O)N(CCO)c1ccccc1,18µM*,i,27%,i,-4,0%
COc1ccc(/C=N\NC(=O)Cc2cccs2)c(OC)c1OC,.,.,.,i,.,.
O=C1[C@H]2[C@H](C=CC[C@H]2C(=O)N2CCN(c3ccccc3)CC2)CCN1Cc1ccccc1,?,i,28µM*,i,-2,.
Cc1cccc(Cn2cc(/C=C/[N+](=O)[O-])c3ccccc32)c1,-16%,i,14µM*,i,2,-1%
COC(=O)[C@]1(CNC(=O)C(C)(C)C)CC(=O)N(Cc2ccc(Cl)cc2)[C@@H]1c1ccc(OC)cc1,.,.,.,i,.,.
COC(=O)[C@]12C[C@H](CC(=O)NCC3CCCCC3)C(=O)N(Cc3ccc(Cl)cc3Cl)C1=C[C@H](COCc1ccccc1)O[C@@H]2C,.,.,.,i,.,.
CC(=O)n1cc([C@H]2C=C(C(=O)NCc3ccccc3)O[C@@H](OCc3ccc(CO)cc3)C2)c2ccccc21,-9%,i,1%,25µM*,-1,.
CCc1ccc2nc(N(Cc3cccnc3)C(=O)c3ccc(C#N)cc3)sc2c1,.,i,1.8µM*,i,.,.
Cc1ccn2c(=O)c(C(=O)NCCN3CCOCC3)c(O)nc2c1,-9%,i,-7%,i,0,0%
C#CCOCCOCCOCCNc1nc(N2CCN(C(=O)CCCCCCCCCCNC(=O)[C@H]([C@@H](C)CC)n3cc(CCCCCN)nn3)CC2)nc(N2CCN(C(=O)CCCCCCCCCCNC(=O)[C@@H]([C@H](C)O)n3cc(C)nn3)CC2)n1,-53%,i,?,13µM*,-3,-20%
COc1ccccc1NC(C)C(=O)c1c(C)[nH]c2ccccc12 (stereo not given),-23%,.,.,.,.,.
C[n+]1c(/C=C/c2ccnc3ccccc23)cc(/C=C/c2ccnc3ccccc23)c2ccccc21,-38%,.,.,.,.,.
Cc1cccc(OCCn2c(NC(=O)c3ccco3)nc3ccccc32)c1,5%,i,16µM*,i,0,-4%
C#CCOCCOCCOCCNc1nc(N2CCN(C(=O)CCCCCCCCCCNC(=O)[C@@H](CCSC)n3cc(CCO)nn3)CC2)nc(N2CCN(C(=O)CCCCCCCCCCNC(=O)[C@H]([C@@H](C)CC)n3cc(CCCCN=C(N)N)nn3)CC2)n1,-64%,i,5%,8.9µM*,-2,4%
COc1ccc(-c2noc(CCC(=O)O)n2)cc1,10%,i,12%,.,-1,0%
Cc1cccc(Nc2ncc3c(n2)CC(c2ccco2)CC3=O)c1 (stereo not given),6%,i,?,i,1,-2%
